About 300 (9.4%) of roughly 3,200 compounds showed activity. This excerpt belongs to a sample that is enriched for actives.
Tested on: A673/TR/shEF
Test: cell viability (LOESS-normalised, relative to median of negative controls) (log2 ratio); higher = more viable cells (less compound effect), active = hit call of the paper (over 3 MAD below the median)
Conditions: treatment time: 72 h
Method in brief: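 Doxycycline, present or absent from 24 h before compounds, was used to induce EWS-FLI1 shRNA knockdown in A673/TR/shEF Ewing sarcoma cells at 1,500 per well in 384-well plates. Cells then received library compounds at two or more concentrations, or DMSO controls, for three days. Viability was measured by CellTiter-Glo luminescence on an Envision reader, and per-plate LOESS correction, division by the negative-control median and log2 transformation followed.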

[1] = 0.25 µM, library screen: screen1, EWS-FLI1 expression: high (no doxycycline)
[2] = 0.25 µM, library screen: screen1, EWS-FLI1 expression: low (doxycycline-induced shRNA knockdown)
[3] = 2.5 µM, library screen: screen1, EWS-FLI1 expression: high (no doxycycline)
[4] = 2.5 µM, library screen: screen1, EWS-FLI1 expression: low (doxycycline-induced shRNA knockdown)
[5] = 0.103 µM, library screen: screen3, EWS-FLI1 expression: high (no doxycycline)
[6] = 0.103 µM, library screen: screen3, EWS-FLI1 expression: low (doxycycline-induced shRNA knockdown)
[7] = 0.308 µM, library screen: screen3, EWS-FLI1 expression: high (no doxycycline)
[8] = 0.308 µM, library screen: screen3, EWS-FLI1 expression: low (doxycycline-induced shRNA knockdown)
[9] = 0.926 µM, library screen: screen3, EWS-FLI1 expression: high (no doxycycline)
[10] = 0.926 µM, library screen: screen3, EWS-FLI1 expression: low (doxycycline-induced shRNA knockdown)
[11] = 2.8 µM, library screen: screen3, EWS-FLI1 expression: high (no doxycycline)
[12] = 2.8 µM, library screen: screen3, EWS-FLI1 expression: low (doxycycline-induced shRNA knockdown)
[13] = 8.3 µM, library screen: screen3, EWS-FLI1 expression: high (no doxycycline)
[14] = 8.3 µM, library screen: screen3, EWS-FLI1 expression: low (doxycycline-induced shRNA knockdown)
[15] = 25 µM, library screen: screen3, EWS-FLI1 expression: high (no doxycycline)
[16] = 25 µM, library screen: screen3, EWS-FLI1 expression: low (doxycycline-induced shRNA knockdown)

Measured: cell viability (log2)

CSCCC(NC=O)C(=O)NC(CC(C)C)C(=O)NC(Cc1ccccc1)C(=O)O (configuration not stated)
inactive: [1] 0.0125 | [2] 0.0891 | [3] 0.0974 | [4] 0.0808

Cn1cncc1[C@@](N)(c1ccc(Cl)cc1)c1ccc2c(c1)c(-c1cccc(Cl)c1)cc(=O)n2C
active: [7] -0.29 | [9] -0.324 | [11] -0.403 | [12] -0.128 | [13] -0.472 | [14] -0.135 | [15] -0.511 | [16] -0.303
inactive: [5] -0.139 | [6] -0.0373 | [8] -0.0603 | [10] -0.0604

COc1ccccc1C1NC(=S)NC(C)=C1C(=O)Nc1cccc(Cl)c1 (configuration not stated)
inactive: [1] 0.0961 | [2] 0.101 | [3] 0.0795 | [4] 0.0861

O=C(O)C(O)C(O)(Cc1ccc(O)cc1)C(=O)O (configuration not stated)
inactive: [1] 0.147 | [2] 0.0709 | [3] 0.147 | [4] 0.089

C[C@@H]1CC[C@@]2(OC1)O[C@H]1C[C@H]3[C@@H]4CC[C@H]5C[C@@H](O)CC[C@]5(C)[C@H]4C[C@@H](O)[C@]3(C)[C@H]1[C@@H]2C
inactive: [1] 0.0822 | [2] 0.0668 | [3] 0.111 | [4] 0.136

COc1ccccc1C=CC(=O)O
inactive: [1] 0.0113 | [2] -0.0457 | [3] 0.102 | [4] 0.0515

CN(C)c1ccc(C(=C2C=CC(=[N+](C)C)C=C2)c2ccc(N(C)C)cc2)cc1
inactive: [5] 0.0956 | [6] -0.0594 | [1] 0.105 | [2] 0.00922 | [7] 0.0542 | [8] 0.0588 | [9] 0.098 | [10] 0.0226 | [3] 0.0691 | [4] 0.106
active: [11] -0.295 | [12] -0.547 | [13] -2.54 | [14] -1.19 | [15] -4.26 | [16] -1.87

O=C1C=CC(=C(c2ccc(O)cc2)c2ccc(O)cc2)C=C1
inactive: [1] 0.083 | [2] 0.0465 | [3] 0.0975 | [4] 0.0767

COc1ccc(-c2cc(=O)c3c(OC)cc(OC)cc3o2)cc1
inactive: [1] 0.0279 | [2] 0.0681 | [3] 0.0807 | [4] 0.22

CC(=O)Oc1cc(C)c2c(c1C(OC(C)=O)OC(C)=O)Oc1c(c(C)c(OC(C)=O)c3c1C(OC(C)=O)OC3=O)OC2=O (configuration not stated)
inactive: [1] 0.0407 | [2] 0.0968 | [3] 0.0425 | [4] 0.133

CC1(C)CC[C@]2(C)CC[C@]3(C)C(=CC[C@@H]4[C@@]5(C)CC[C@H](O)C(C)(C)[C@@H]5CC[C@]43C)[C@@H]2C1
inactive: [1] 0.0903 | [2] 0.0065 | [3] 0.1 | [4] 0.118

COC1=C[C@@H](C)[C@@H]2C[C@H]3OC(=O)C[C@H]4C(C)=C(OC)C(=O)[C@H]([C@@]2(C)C1=O)[C@@]34C
inactive: [1] 0.0742 | [2] 0.006 | [3] 0.146 | [4] 0.0264

Cc1ccc(C(=O)Nc2ccc(CN3CCN(C)CC3)c(C(F)(F)F)c2)cc1C#Cc1cnc2cccnn12
active: [9] -0.202 | [11] -0.252 | [13] -0.655 | [14] -0.442 | [15] -1.59 | [16] -1.35
inactive: [5] -0.0141 | [6] 0.111 | [7] -0.0138 | [8] 0.169 | [12] 0.093
0.218: [10]

CC(C)c1c(O)ccc2c1CCC1[C@@](C)(C(=O)O)CCC[C@]21C (some centres not stated)
inactive: [1] 0.0397 | [2] 0.152 | [3] 0.0988 | [4] 0.234

C=C(C)/C=C1/C=CC(=O)C(C)=C1
inactive: [1] 0.0888 | [2] 0.0664 | [3] 0.0231 | [4] 0.158

CCCCOc1ccc(CC(=O)NO)cc1
inactive: [1] 0.0397 | [2] 0.0519 | [3] 0.124 | [4] 0.116

CCCOc1ccc2nc(NC(=O)OC)[nH]c2c1
inactive: [1] 0.0532 | [2] 0.106 | [4] -0.0137
active: [3] -0.659

CCCSc1ccc2nc(NC(=O)OC)[nH]c2c1
active: [1] -0.206 | [3] -1.99 | [4] -1.04 | [11] -0.524 | [13] -1.81 | [14] -0.886 | 25 µM, library screen: screen2, EWS-FLI1 expression: high (no doxycycline) -1.74 | 25 µM, library screen: screen2, EWS-FLI1 expression: low (doxycycline-induced shRNA knockdown) -0.157 | [15] -2.99 | [16] -1.16
inactive: 0.025 µM, library screen: screen2, EWS-FLI1 expression: high (no doxycycline) 0.0864 | 0.025 µM, library screen: screen2, EWS-FLI1 expression: low (doxycycline-induced shRNA knockdown) 0.0115 | [5] 0.197 | [6] -0.0327 | [2] -0.0499 | 0.25 µM, library screen: screen2, EWS-FLI1 expression: high (no doxycycline) 0.0348 | 0.25 µM, library screen: screen2, EWS-FLI1 expression: low (doxycycline-induced shRNA knockdown) 0.051 | [7] 0.0506 | [8] 0.123 | [9] 0.0609 | [10] 0.0788 | 2.5 µM, library screen: screen2, EWS-FLI1 expression: high (no doxycycline) 0.158 | 2.5 µM, library screen: screen2, EWS-FLI1 expression: low (doxycycline-induced shRNA knockdown) 0.0631 | [12] 0.00738

O=c1cccc2c([C@H]3Oc4cc(O)cc(O)c4C[C@H]3O)cc(O)c(O)c2c1O
inactive: [1] 0.06 | [2] 0.00163 | [3] 0.108 | [4] 0.0999

N#C/C(=C\c1cc(Cl)cc(Cl)c1)c1cccnc1
inactive: 0.025 µM, library screen: screen1, EWS-FLI1 expression: high (no doxycycline) 0.0512 | 0.025 µM, library screen: screen1, EWS-FLI1 expression: low (doxycycline-induced shRNA knockdown) 0.0254 | [1] 0.126 | [2] 0.0849 | [3] 0.0839 | [4] 0.0837 | 25 µM, library screen: screen1, EWS-FLI1 expression: high (no doxycycline) -0.0133 | 25 µM, library screen: screen1, EWS-FLI1 expression: low (doxycycline-induced shRNA knockdown) 0.21

CC(C)c1ccc2c(c1)CC[C@@]1(C)[C@](C)(C(N)=O)CCC[C@]21C
inactive: [1] 0.0259 | [2] 0.0473 | [3] 0.108 | [4] 0.0563

CC(=O)O[C@H]1CC[C@@]2(C)C(CC[C@]3(C)C2CC=C2C4CC(C)(C)CC[C@]4(C)CCC23C)C1(C)C (some centres not stated)
inactive: [1] 0.05 | [2] 0.112 | [3] 0.0854 | [4] 0.111

COc1ccc(OC)c(CN2CCN(Cc3ccc(OC)c(OC)c3)CC2)c1
inactive: [1] 0.114 | [2] 0.0365 | [3] 0.174 | [4] 0.0479

COc1ccc(OC)c(CN2CCN(Cc3ccccc3OC)CC2)c1
inactive: [1] 0.101 | [2] 0.0584 | [3] 0.0952 | [4] 0.0149

COc1ccc(OC)c(CN2CCN(Cc3cc(OC)c(OC)cc3OC)CC2)c1
inactive: [2] 0.113 | [3] 0.0261 | [4] -0.0111
active: [1] -0.103

From the supplement of paper PMC6089552
